Laboratory results from PubChem BioAssay AID1851 (National Center for Advancing Translational Sciences (NCATS), 2009).
Several values for one entry are separate records, joined by “and”; a condition that tells them apart may be missing. Equal values may be shown once. About 4,000 (25%) of roughly 16,000 compounds were called active. Roughly 26% stayed inconclusive and do not appear here. Calls follow the shape of the dose curve; as a rule, active = well fitted curve in the direction sought with a large enough effect; inconclusive = small, poorly fitted or top-dose-only effect, or effect the other way; inactive = no such curve, though single readings can be large or run the other way. The list is a sample of the results. Where a structure was tested more than once in an assay, its records may differ in their call.

Each compound was assayed against Cytochrome P450 2C9 (Homo sapiens) (UniProt P11712) (assay: Cytochrome panel assay with activity outcomes). Settings: recombinant CYP, pro-luciferin dealkylation, luminescence, p450-cyp2c9; series mostly up to 57.1 µM; activity, negative = inhibition: at the top concentration.
% is scaled to controls: 0 for no effect and ±100 for the full control effect.

Chain of Cytochrome P450 2C9 (Homo sapiens) (P11712 whole entry, looked up): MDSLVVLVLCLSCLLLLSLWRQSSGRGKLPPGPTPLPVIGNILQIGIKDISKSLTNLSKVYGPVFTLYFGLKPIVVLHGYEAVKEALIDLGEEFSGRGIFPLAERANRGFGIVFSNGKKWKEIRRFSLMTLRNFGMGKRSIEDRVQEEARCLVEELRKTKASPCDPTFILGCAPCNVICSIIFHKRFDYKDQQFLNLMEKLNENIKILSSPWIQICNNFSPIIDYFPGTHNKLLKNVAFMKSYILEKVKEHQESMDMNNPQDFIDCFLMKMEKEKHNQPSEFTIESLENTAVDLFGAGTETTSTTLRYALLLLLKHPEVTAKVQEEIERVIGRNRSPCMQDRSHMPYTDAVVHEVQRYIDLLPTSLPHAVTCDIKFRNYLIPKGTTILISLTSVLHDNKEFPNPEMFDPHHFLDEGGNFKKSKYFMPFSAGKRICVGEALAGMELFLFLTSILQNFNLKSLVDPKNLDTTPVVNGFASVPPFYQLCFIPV

Row | SMILES | activity, negative = inhibition | AC50
1 | CN(C)C(=N)N=C(N)N | -10% [at 25.6 µM] (inactive) | –
2 | CCOc1c(OC(C)=O)ccc(/C=C2\N=C(SCC)SC2=O)c1[N+](=O)[O-] | – | 5.62 µM (active)
3 | Cc1cc(O)c(C(C)C)cc1CN1CCCCC1 | -3.21% [at 11.4 µM] (inactive) | –
4 | c1ccc(C2CCC(N3CCC(N4CCCCC4)CC3)CC2)cc1 (stereo not given) | -7.45% (inactive) | –
5 | Cc1nc2ccccc2nc(C)c1=NO | 18.4% (inactive) | –
6 | CN(C)CCC[C@@]1(c2ccc(F)cc2)OCc2cc(C#N)ccc21 | – | inactive and 3.16 µM (active)
7 | COc1ccccc1N1CCN(C(=O)/C=C/c2ccc3c(c2)OCO3)CC1 | – | 14.1 µM (active)
8 | CCCc1nc(SCC(=O)NNC(=O)C2CCCCC2)c2ccccc2n1 | 5.32% (inactive) | –
9 | OC(CN1CCCCC1)CN1CCCCC1 | 19.5% (inactive) | –
10 | O=C(c1cccc(F)c1)N1CCC2(CCN(Cc3cc(C(F)(F)F)cc(C(F)(F)F)c3)CC2)CC1 | -1.07% (inactive) | –
11 | CN(C)c1ncc2nc(-c3cccs3)c(=O)n(C[C@H]3CCCO3)c2n1 | 6.79% (inactive) | –
12 | COc1ccc(C(CNC(=O)c2cc(=O)[nH]c3ccccc23)N2CCCC2)cc1 (stereo not given) | – | inactive
13 | CS(=O)(=O)N1CCC2(CC1)CN(c1ccncc1)C2 | – | 15.8 µM (active)
14 | COc1ccc(NC(=O)c2cc3n(n2)C(C(F)(F)F)CC(c2ccc4c(c2)OCO4)N3)cc1OC (stereo not given) | -12.5% (inactive) | –
15 | C(=C\c1nnc(-c2cccs2)o1)/c1ccccc1 | – | 14.1 µM (active)
16 | O=C1[C@@H]2[C@@H](C(=O)N1c1ccc(OCc3ccccc3)cc1)[C@@H]1c3ccccc3[C@@H]2[n+]2ccccc21 | 0.978% [at 11.4 µM] (inactive) | –
17 | CCCNC(=O)c1cc2c(C(F)(F)F)nn(C)c2s1 | -27.8% (inactive) | –
18 | COC(=O)[C@@]1(Cc2ccccc2)[C@H]2c3cc(C(=O)N4CCCC4)n(Cc4ccc(C(F)(F)F)nc4)c3C[C@H]2CN1C(=O)c1ccccc1 | – | 5.01 µM (active)
19 | CCOC(=O)Cc1csc(NC(=O)CCCCCN2C(=O)c3ccccc3C2=O)n1 | – | 1.26 µM (active)
20 | O=C(O)/C(Cc1ccc([N+](=O)[O-])cc1)=N/O | -14.2% [at 11.4 µM] (inactive) | –
21 | Nc1ncncc1-c1ccc([N+](=O)[O-])cc1 | 34.9% (inactive) | –
22 | Cc1ccc(-n2c(SCC(=O)NCc3ccco3)nc3sc4c(c3c2=O)CC(C)(C)SC4)cc1 | – | 2.24 µM (active)
23 | Cc1ccc(SCCNC(=S)Nc2ccc(C)c(C)c2)cc1 | – | 12.6 µM (active)
24 | CCOC(=O)CCN1C(=O)[C@H]2[C@H]3[C@H](O)[C@H](O)C/C(=N/OC[C@@H](O)COCc4ccco4)[C@H]3CC[C@@H]2C1=O | 10.4% [at 11.4 µM] (inactive) | –

Row | SMILES | activity, negative = inhibition | AC50
25 | CCN1CCCC1CNC(=O)C(=O)Nc1ccc(OC)cc1 (stereo not given) | 3.7% (inactive) | –
26 | O=S(=O)(O)c1ccc(-c2nnc(-c3ccccn3)nc2-c2ccc(S(=O)(=O)O)o2)o1 | -9.22% [at 11.4 µM] (inactive) | –
27 | O=C(c1ccncc1)N1CCC2(CC1)CN(C(c1ccccc1)c1ccccc1)C2 | – | 10 µM (active)
28 | O=C(O)CSc1sc(=S)sc1SCC(=O)O | -27.2% (inactive) | –
29 | Cc1ccc(S(=O)(=O)O[C@@H]2[C@H]([C@@H]3COC(C)(C)O3)O[C@H]3OC(C)(C)O[C@@H]32)cc1 | 4.54% [at 11.4 µM] (inactive) | –
30 | O=C1CCCC=C1[C@H](CCc1ccccc1)OC(=O)c1ccc(Br)cc1 | – | 3.16 µM (active)
31 | O=C(Nn1cc(C(=O)N2CCN(c3ccccc3F)CC2)c2ccccc2c1=O)c1cnccn1 | – | 4.47 µM (active)
32 | O=C(O)[C@H](/C=C\c1ccccc1)c1ccccc1 | -17.8% [at 11.4 µM] (inactive) | –
33 | NCCS(=O)O | 8.02% (inactive) | –
34 | COCCn1c(=O)cnc2cnc(Oc3ccc(OC)cc3)nc21 | 0.762% (inactive) | –
35 | Cn1ncc2c(NCCc3ccccc3)nc(Cl)nc21 | -22.7% [at 11.4 µM] (inactive) | –
36 | CC(C)CN(CC#N)CC(C)C | 4.39% [at 11.4 µM] (inactive) | –
37 | COc1ccc(N2C(=O)NC(NC(=O)c3ccncc3)(C(F)(F)F)C2=O)cc1 (stereo not given) | – | 6.31 µM (active)
38 | O=C(NC1(C(F)(F)F)C(=O)Nc2c1c(=O)[nH]c(=O)n2-c1ccc(F)cc1)c1cccnc1 (stereo not given) | -9.59% (inactive) | –
39 | c1nc(NC2CCNCC2)c2cc(-c3ccc4c(c3)OCO4)ccc2n1 | 28.6% [at 2.29 µM] (inactive) | –
40 | COc1cccc(-c2nccc(NCc3cccs3)n2)c1 | -26.6% [at 2.29 µM] (inactive) | –
41 | FC(F)(F)c1ccccc1-c1cncnc1NCc1cccnc1 | 6.26% [at 2.29 µM] (inactive) | –
42 | Nc1nc(Cl)nc2c1ncn2[C@@H]1O[C@@H](CO)[C@@H](O)[C@H]1O | -24.4% (inactive) | –
43 | Cc1cc(NC(=O)NC(=O)c2ccc(F)cc2F)n[nH]1 | 2.2% (inactive) | –
44 | CCOc1cc(/C=N/NC(=O)COc2cccc(C)c2)ccc1OC(=O)c1cccs1 | – | 3.16 µM (active)
45 | CCNc1ncc2nc(-c3ccc(F)cc3)c(=O)n(C)c2n1 | -2.41% (inactive) | –
46 | O=C(Cn1cccc1)NC1CCCCCC1 | -26.8% (inactive) | –
47 | Cc1ccc(C(=O)NNC(=O)C2CCCN(c3ncccn3)C2)cc1 (stereo not given) | 25.8% (inactive) | –
48 | O=C(c1ccc2c(c1)N(Cc1ccc(F)cc1)C(=O)CS2)N1CCOCC1 | – | 17.8 µM (active)

Row | SMILES | activity, negative = inhibition | AC50
49 | O=C(NNC(=O)c1cc(-c2ccc(Cl)c(Cl)c2)nc2ccccc12)Nc1ccccc1 | – | 4.47 µM (active)
50 | Cc1ccc(C2NC(c3ccc(C)cc3)C(C)C(=NO)C2C)cc1 (stereo not given) | – | 6.31 µM (active)
51 | C[C@H](O)[C@H](O)[C@@H]1CNc2nc(N)[nH]c(=O)c2N1 | 22% (inactive) | –
52 | Cc1ccc(N(C(C)C(=O)Nc2cc(Cl)ccc2Oc2ccccc2)S(C)(=O)=O)cc1 (stereo not given) | – | 6.31 µM (active)
53 | O=C(c1ccccc1)c1ccc2nc(-c3ccc(NC(=O)c4ccccc4Br)cc3)[nH]c2c1 | – | 2 µM (active)
54 | CCS(=O)(=O)c1ccc(C(=O)Nc2ccccc2)c(Cl)c1Cl | – | 10 µM (active)
55 | COc1ccc(Cc2c(N)nc(N)nc2N)cc1 | 11.5% (inactive) | –
56 | Cn1cccc1C(=O)N1CCC2(CC1)CN(c1ccncc1)C2 | – | 5.01 µM (active)
57 | COc1ccc(OC(=O)c2ccncc2)cc1 | – | 4.47 µM (active)
58 | COc1ccc(C(=O)NC(=S)NC(C)C)cc1Br | -42.8% (inactive) | –
59 | COC(=O)c1cccc(NC(=O)CCCOc2ccccc2)c1 | – | 3.16 µM (active)
60 | O=C1c2ccccc2C(=O)N1CC1c2ccccc2CCN1S(=O)(=O)c1ccccc1 (stereo not given) | – | 3.16 µM (active)
61 | CCc1nc(N2CCC3(CC2)OCCO3)c2nnn(Cc3ccccc3Cl)c2n1 | – | 11.2 µM (active)
62 | c1cc(NNc2cccc(-c3nn[nH]n3)c2)cc(-c2nn[nH]n2)c1 | -4.17% [at 11.4 µM] (inactive) | –
63 | CC(C)(C)N1C(=O)[C@H]2[C@H]3[C@H](O)[C@H](O)C/C(=N/NC(=O)OCc4ccccc4)[C@@H]3CC[C@@H]2C1=O | 29.2% [at 11.4 µM] (inactive) | –
64 | Clc1cccc(Cl)c1CSc1nnc(/C=C/c2ccccc2)o1 | -33% (inactive) | –
65 | CCOC(=O)c1cc(C#N)c(Oc2ccccc2OC)nc1-c1ccccc1 | – | 7.08 µM (active)
66 | O=C(NNC(=O)c1cccnc1)Nc1cccc2ccccc12 | -16.4% (inactive) | –
67 | Cc1c(NC(=O)C23CC4CC(CC(C)(C4)C2)C3)c(=O)n(-c2ccccc2)n1C | -19.7% (inactive) | –
68 | CSC1(SC2=NCCN2)SC2(NCCN2)S1 | -10.8% [at 11.4 µM] (inactive) | –
69 | CC(C)(S)[C@H](N)C(=O)O | 3.44% [at 11.4 µM] (inactive) | –
70 | COc1ccc(N=Cc2ccc(CNS(=O)(=O)c3ccc(Cl)cc3)o2)cc1 | -5.91% (inactive) | –
71 | Cc1nn(Cc2c(F)c(F)c(F)c(F)c2F)c(C)c1NC(=O)c1c(-c2ccccc2)nn(-c2ccccc2)c1C | – | 7.08 µM (active)
72 | O=C(O)[C@@H]1[C@@H]2C[C@H]([C@@H](Br)[C@H]2N2C(=O)CCC2=O)[C@@H]1C(=O)O | 8.14% [at 11.4 µM] (inactive) | –

Row | SMILES | activity, negative = inhibition | AC50
73 | CCn1c(CCCc2nc3c([nH]2)c(=O)n(C)c(=O)n3C)nc2c1c(=O)n(C)c(=O)n2C | 6.37% [at 11.4 µM] (inactive) | –
74 | O=C(c1ccco1)N1CCC2(CC1)CCN(c1ccc(-c3ccccc3)cc1)CC2 | -3.43% (inactive) | –
75 | Cn1cccc1C(=O)N1CCC2(CC1)CCN(c1ncccn1)CC2 | 5.06% (inactive) | –
76 | CN(C)S(=O)(=O)Oc1ccsc1C(=O)Nc1cccc(Cl)c1 | – | 8.91 µM (active)
77 | COc1cc(N)c(Cl)cc1C(=O)OCCCN1CCCCC1 | 20.3% (inactive) | –
78 | C/C(=C\C(=O)c1ccc(Br)cc1)NCc1ccc2c(c1)OCO2 | – | 11.2 µM (active)
79 | O=C1OC2CC3CC1CC(O)(C3)C2 (stereo not given) | -15.4% (inactive) | –
80 | O=C(O)CC(c1ccccc1)n1cnnn1 (stereo not given) | -6.07% (inactive) | –
81 | CC(C)C(=O)Nc1cc2c(cc1C(=O)c1ccccc1)OCCO2 | – | 8.91 µM (active)
82 | OC[C@@H]1NC[C@@H](O)[C@@H](O)[C@H]1O | -12.5% (inactive) | –
83 | O=C1CC(c2cccs2)c2cc3c(cc2N1)OCO3 (stereo not given) | – | 15.8 µM (active)
84 | O=C(Nc1ccc2oc(=O)c(C(=O)O)cc2c1)Oc1ccccc1 | -10.6% [at 11.4 µM] (inactive) | –
85 | CCOC(=O)C1CCCN(C(=O)c2cc3nc(-c4ccc5c(c4)OCO5)cc(C(F)(F)F)n3n2)C1 (stereo not given) | – | 6.31 µM (active)
86 | Cc1ccc(-n2ncc3c(=O)n(CC(=O)NCC4CCCO4)cnc32)cc1 (stereo not given) | -23.5% (inactive) | –
87 | O=C(O)[C@H]1CCCC[C@@H]1C(=O)Nc1nc2ccccc2[nH]1 | 2.98% [at 11.4 µM] (inactive) | –
88 | CN1CCN(c2ncnc3ccc(-c4ccccc4C#N)cc23)CC1 | 2.98% [at 2.29 µM] (inactive) | –
89 | CNc1ccnc(-c2ccccc2C)n1 | 24.5% [at 2.29 µM] (inactive) | –
90 | O=C1C2=CC[C@H]3C(=O)N(c4cccc(Oc5ccccc5)c4)C(=O)[C@@H]3[C@@H]2[C@H](O)[C@@H]2O[C@H]12 | 4.88% [at 11.4 µM] (inactive) | –
91 | Cc1ccc(Cn2ccc(NC(=O)c3cc4nc(-c5ccco5)cc(C(F)(F)F)n4n3)n2)cc1 | -18.3% (inactive) | –
92 | Cc1ccnc(NS(=O)(=O)c2ccc(N=[N+]=[N-])cc2)n1 | -7.68% [at 11.4 µM] (inactive) | –
93 | CC(C)N=C(Nc1ccc(Cl)cc1)c1cccnc1 | -21.8% (inactive) | –
94 | O=C1c2ccccc2C(=O)N1C[C@]1(C(=O)O)NCCS1(=O)=O | -4.49% [at 11.4 µM] (inactive) | –
95 | Nc1nc(-c2ccccc2)c(-c2ccccc2)c(-c2nc(N)nc(-c3ccccc3)c2-c2ccccc2)n1 | -3.1% [at 11.4 µM] (inactive) | –
